Test results: PubChem BioAssay (NCI)
Where “and” joins values, the source holds several entries; their conditions need not be identical. Identical values can stand only once. About 83,000 compounds went through this panel and 20% of them were active in at least one assay; those are over-represented in the sample as a whole.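 The endpoint reported here, percent growth, reads 100 for growth as untreated, 0 for no net growth and -100 for all cells dead.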 A number with no mark means an inactive call. Calls of active or inactive are those of the source. Rule for the calls: active = growth percent below 10; inactive = the rest.

test system: MDA-MB-468 breast; assay: NCI-60 one-dose screen, 48 h (100 = growth as untreated, 0 = no growth, -100 = all killed); conditions: 10 µM unless noted

In the case of `C=C(C)[C@@H]1CC[C@]2(CO)CC[C@]3(C)[C@H](CC[C@@H]4[C@@]5(C)CC[C@H](NCO)C(C)(C)[C@@H]5CC[C@]43C)[C@@H]12`, the growth is reported as -74.8% (active).
`C=CC(=O)NCCOc1cccc(Nc2cc(NCCCNC(=O)C3CCC3)c(Br)cn2)c1` was tested, and the growth was -59.5% (active).
In the case of `CC(C)[O-].CC(C)[O-].CN(CCN(C)Cc1cc(F)cc(F)c1[O-])Cc1cc(F)cc(F)c1[O-].[Ti+4]`, the growth is reported as -36.8% (active).
With `CC1(C)OC(=O)C(=Cc2ccc(C#N)cc2)C(=O)O1` the growth was 91.7% and 96.1%.
In the case of `c1ccc2c(c1)oc1c3c(ccc12)NCCC3`, the growth is reported as -51.5% (active).
For `CC(=O)O[C@H]1Cc2c([nH]c3ccccc23)[C@@H](c2ccc(Cl)cc2)N1C(=O)CCNC(C)(C)C`, the growth was 8.31% (active).
In the case of `COc1cc(-c2nc3cc(Cl)c(Cl)cc3[nH]2)ccc1OCC(=O)N=Nc1c(O)[nH]c2ccc(Cl)cc12`, the growth is reported as -56.3% (active).

Point of comparison: `COc1ccc(/C(=C\c2cc(OC)c(OC)c(OC)c2)C(=O)N2CCNCC2)cc1`, growth 94.3%. Against it:
- COC(=O)[C@]1(C)CCC[C@]2(C)[C@H]3C[C@H]4C(C(C)C)=C[C@]3(CC[C@H]21)[C@@H]1C(=O)N(CCC#N)C(=O)[C@@H]14 — lower, 86.9%
- COc1ccc(C/C(C)=C(\c2ccc(O)cc2)c2ccc(OCCN3CCCC3)cc2)cc1 — higher, 124%
- CCC(=O)Oc1ccc2c(c1)CC[C@@H]1[C@@H]2CC[C@]2(C)C[C@H](OC(=O)CC)C[C@@H]12 — lower, 47.9%
- O=C1[C@H]2Cc3c([nH]c4ccccc34)[C@@H](c3c(Cl)cccc3Cl)N2C(=O)CN1C1CCN(CC2CCCCC2)CC1 — lower, 80.5%
- Cc1ccccc1C(c1ccccc1)c1ccccc1C — lower, 50.3%
- CC(C)(C)C(=O)/C=c1/[nH]c(=O)/c(=C/c2ccccc2O)s1 — lower, 17.2%
- Cn1c(=O)c2nc(/C=C/c3ccccc3)c(=O)[nH]c2n(C)c1=S — higher, 103%
- Cc1cc2nc(CC(=O)c3cccc([N+](=O)[O-])c3)c(=O)[nH]c2cc1C — lower, 85.1%
- O=CN1N=C(c2ccc3c(c2)OCO3)CC1c1cccc(Nc2ccnc3cc(C(F)(F)F)ccc23)c1 (stereo not given) — lower, 47.1%
- CCCc1cc(CCC)n2nc(N)nc2n1 — higher, 95.8%
- O=C(CCCCCCN1CC(=O)N2[C@H](c3ccc(Br)cc3)c3[nH]c4ccccc4c3C[C@@H]2C1=O)NO — lower, 33.9%
- CCNC(=O)Nc1nc2ccc(Oc3ccnc(C(=O)NC)c3)cc2s1 — lower, 50.8%
- NC(=O)c1ccc[n+](Cc2ccccc2)c1 — higher, 98.4%
- O=C(N/N=C\c1ccccc1O)C1CC1 — higher, 102%
- O=C(OCC(O)C1OC(c2ccccc2)OC(COC(=O)c2ccccc2)C1O)c1ccccc1 (stereo not given) — higher, 100%
- c1cc(C2=N[C@@H]3c4ccccc4C[C@@H]3O2)nc(C2=N[C@@H]3c4ccccc4C[C@@H]3O2)c1 — higher, 95.8%
- Cc1ncc(C(=O)Nc2ccc(CN3CCN(C)CC3)c(C(F)(F)F)c2)cc1C#Cc1c(N)ncc2ccc(C#N)cc12 — higher, 98.5%
- COc1cc(/C=N/OC(=O)Nc2ccccc2)cc(OC)c1OC — higher, 105%
- Cc1cccc(NC(=O)c2sc3nc4c(cc3c2N)C(=O)CCC4)c1 — lower, 33.1%
- O=C(Nn1c2c(sc1=Nc1ccccc1)C(=O)c1ccccc1C2=O)c1cc2ccc1CCc1ccc(cc1)CC2 — higher, 105%
- COC(=O)c1sccc1-c1cc(O)c(C(=O)Nc2ccccc2)s1 — lower, 85.4%
- C=CCOc1ccc2c(c1)CC=C1[C@@H]2CC[C@]2(C)C(=O)/C(=N/O)C[C@@H]12 — lower, 55.7%
- Clc1cc(Cl)cc(N2N=C(c3cccc(Nc4ccncc4)c3)CC2c2ccccc2)c1 (stereo not given) — lower, 37.9%
- COc1cc(C(=O)/C=C/c2cc(-c3ccc4c(c3)OCO4)n[nH]2)cc(OC)c1OC — lower, 29.1%
- O=C(Nc1ccccc1-c1nc2ccccc2c(=O)[nH]1)c1cc2ccccc2[nH]1 — lower, 86.9%
- O=[N+]([O-])c1cc2c(cc1Br)-c1ccccc1C2 — lower, 16.7%
- COc1ccc(C(=O)CC#N)cc1 — higher, 103%
- O=CNc1ccc2c(c1)Cc1cccc(NC=O)c1-2 — lower, 14.5%
- Cc1cc(Nc2ccc(C(=O)N3CCCC3)cc2)nc(NCCCNc2ccnc3cc(Cl)ccc23)n1 — lower, 40%
- CCC(=O)Oc1ccc(OC)cc1 — higher, 106%
- COc1ccccc1-n1c(-c2cc(O)ccc2C)cn2c3c(=O)[nH]c(=O)n(C)c3nc12 — lower, 92.3%
- COc1cc(-c2nc3ccccc3[nH]2)ccc1OCc1nnc(-c2ccc(Br)cc2)o1 — lower, 80.5%
